Structures are written as SMILES. Screen size: about 39,000 compounds; about 3,300 (8.5%) were called active. What follows is part of a selection rich in actives, with near analogues and random picks from the rest.

The test system of this assay is HepG2. As to the kind of experiment: cytotoxicity call (relative viability < 0.9). As to conditions: 10 µM.
As to `C[C@H](CO)N1C[C@H](C)[C@@H](CN(C)Cc2ccc(Cl)c(Cl)c2)Oc2ccc(NC(=O)NC3CCCCC3)cc2CC1=O`, the cytotoxicity call was “inactive”.
Regarding `C[C@@H]1CN([C@H](C)CO)C(=O)c2cc(NC(=O)Cc3ccccc3)ccc2O[C@@H](C)CCCCO[C@@H]1CN(C)C(=O)NC1CCCCC1`, the cytotoxicity call is “inactive”.
For `C[C@H](CO)N1C[C@H](C)[C@H](CN(C)C(=O)c2ccccc2)OCCCC[C@H](C)Oc2ccc(NC(=O)Cc3ccccc3)cc2C1=O`, the cytotoxicity call is “inactive”.
Consider `CCOC(=O)c1c(CN2CCN(c3ccccc3C)CC2)n(-c2ccccc2)c2cc(Br)c(O)cc12`, for which the cytotoxicity call was “inactive”.
Then `O=C(C[C@H]1CC[C@H]2[C@@H](COC[C@@H](O)CN2C(=O)Nc2ccc(Cl)cc2)O1)NCCc1ccncc1`, with “active”.
Under `C[C@H](CO)N1C[C@H](C)[C@H](CN(C)Cc2ccccc2)Oc2ccc(NC(=O)Cn3cnnn3)cc2C1=O` stands “inactive”.
As to `CC[C@@H]1OC(=O)C[C@@H](O)[C@H](C)[C@@H](O[C@@H]2O[C@H](C)[C@@H](O)[C@H](N(C)C)[C@H]2O)[C@@H](CCN2C[C@H](C)C[C@H](C)C2)C[C@@H](C)C(=O)/C=C/C(C)=C\[C@@H]1CO[C@@H]1O[C@H](C)[C@@H](O)[C@@H](OC)[C@H]1OC`, the cytotoxicity call was “inactive”.
For the compound `Cc1noc(C)c1NC(=O)N(C)C[C@@H]1Oc2c(NS(=O)(=O)c3ccccc3)cccc2C(=O)N([C@@H](C)CO)C[C@@H]1C`, the cytotoxicity call was “inactive”.
On to `C[C@@H]1CN([C@@H](C)CO)S(=O)(=O)c2ccc(C#CCN(C)C)cc2O[C@H]1CN(C)S(=O)(=O)c1cccc(F)c1`, for which the cytotoxicity call is “inactive”.
Under `N=C(N)NCCCC[C@@H]1NC(=O)CCSSC[C@@H](C(N)=O)NC(=O)[C@@H]2CCCN2C(=O)[C@H](Cc2c[nH]c3ccccc23)NC(=O)[C@H](CC(=O)O)NC(=O)CNC1=O` stands “inactive”; under `C[C@H](CO)N1C[C@H](C)[C@@H](CN(C)C(=O)Nc2ccc(C(F)(F)F)cc2)OCCCC[C@H](C)Oc2ccc(NS(=O)(=O)c3cn(C)cn3)cc2C1=O`, “inactive”.
Turning to `C[C@@H]1CN([C@H](C)CO)C(=O)c2cc(NC(=O)C3CC3)ccc2O[C@@H]1CN(C)S(=O)(=O)c1cn(C)cn1`, the cytotoxicity call is “inactive”.
As for `COc1cccc(S(=O)(=O)N(C)C[C@H]2Oc3ncc(C#CCN(C)C)cc3C(=O)N([C@H](C)CO)C[C@@H]2C)c1`, the cytotoxicity call is “inactive”.
As for `S=c1[nH]c2ccccc2s1`, the cytotoxicity call was “inactive”.
Regarding `CO[C@@H]1CN(C)C(=O)c2ccc(NS(=O)(=O)c3ccccc3)cc2OC[C@H](C)N(C(=O)NC(C)C)C[C@@H]1C`, the cytotoxicity call was “inactive”.
As for `C[C@H](CO)N1C[C@H](C)[C@@H](CN(C)C(=O)Nc2ccc(N3CCCCC3)cc2)OCc2cnnn2CCCC1=O`, the cytotoxicity call was “inactive”.
As to `C[C@H]1CCCCO[C@H](CN(C)C(=O)Nc2cccc3ccccc23)[C@@H](C)CN([C@@H](C)CO)C(=O)c2cc(NC(=O)Cc3ccccc3)ccc2O1`, the cytotoxicity call was “inactive”.
Consider `O=[N+]([O-])c1ccc(Oc2ccc(-c3ccccc3)cc2)cc1`, for which the cytotoxicity call is “active”.
For the compound `C[C@H](CO)N1C[C@H](C)[C@@H](CN(C)Cc2ccc(Cl)c(Cl)c2)Oc2ccc(NC(=O)Nc3ccc(F)cc3)cc2CC1=O`, the cytotoxicity call was “active”.
On to `COc1ccc(S(=O)(=O)Nc2ccc3c(c2)C(=O)N([C@H](C)CO)C[C@@H](C)[C@@H](CN(C)Cc2ccc(Cl)c(Cl)c2)O3)cc1`, for which the cytotoxicity call was “inactive”.
Regarding `C[C@@H]1CN([C@H](C)CO)C(=O)Cc2cc(NC(=O)Cn3cnnn3)ccc2O[C@H]1CN(C)Cc1ccc(Oc2ccccc2)cc1`, the cytotoxicity call is “inactive”.
Under `Cc1ccc(S(=O)(=O)Nc2ccc3c(c2)C(=O)N([C@H](C)CO)C[C@H](C)[C@@H](CN(C)Cc2ccc(C(F)(F)F)cc2)O3)cc1` stands “inactive”.
As to `C[C@H](CO)N1C[C@H](C)[C@H](CN(C)C(=O)Nc2ccc(F)cc2)Oc2ccc(NS(C)(=O)=O)cc2CC1=O`, the cytotoxicity call is “inactive”.
Under `CCCCCCCCCCCCCCCC(=O)OC[C@@H](NC(=O)C(Cl)Cl)[C@H](O)c1ccc([N+](=O)[O-])cc1` stands “inactive”; under `CCC(C)C1OC2(C=CC1C)CC1CC(CC=C(C)C(OC3CC(OC)C(OC4CC(OC)C(NC(C)=O)C(C)O4)C(C)O3)C(C)C=CC=C3COC4C(O)C(C)=CC(C(=O)O1)C34O)O2` (stereo not given), “inactive”; under `COc1cccc(S(=O)(=O)Nc2ccc3c(c2)[C@H]2C[C@H](CC(=O)NC4CCCCC4)O[C@@H](CO)[C@H]2O3)c1`, “inactive”.
On to `C[C@@H]1CCCCO[C@@H](CN(C)C(=O)Nc2ccc3c(c2)OCO3)[C@H](C)CN([C@H](C)CO)C(=O)c2cc(NC(=O)C3CCCCC3)ccc2O1`, for which the cytotoxicity call was “inactive”.
On to `C[C@@H]1CN([C@@H](C)CO)C(=O)c2cccc(NC(=O)C3CCCCC3)c2O[C@H]1CN(C)Cc1ccc(Cl)c(Cl)c1`, for which the cytotoxicity call was “inactive”.
`CO[C@@H]1[C@H](O[P@@](=O)(OC[C@H]2O[C@@H](n3cnc4c(N)ncnc43)C[C@@H]2O)SCOC(=O)OC(C)C)[C@@H](CO)O[C@H]1n1ccc(=O)[nH]c1=O`: the cytotoxicity call is “inactive”.
Turning to `CCOc1ccc([C@@H](C)N)cc1OCC`, the cytotoxicity call was “inactive”.
Take `CCOn1ccnc1`: the cytotoxicity call is “inactive”.
For `OC[C@H]1CC[C@@H]2O[C@H](CCc3ccc(C#CCc4ccccc4)cc3)[C@@H](n3cc(-c4ccccc4)nn3)C[C@@H]2O1`, the cytotoxicity call is “inactive”.
As for `C[C@@H]1CCCCO[C@H](CN(C)S(=O)(=O)c2ccc(Cl)cc2)[C@@H](C)CN([C@@H](C)CO)C(=O)c2cc(NC(=O)NC3CCCCC3)ccc2O1`, the cytotoxicity call was “inactive”.
Turning to `COC(=O)C=CC(=O)OC`, the cytotoxicity call is “active”.
Consider `C=C[C@H]1[C@H](O[C@H]2O[C@@H](CO)[C@@H](O)[C@@H](O)[C@@H]2O)OC=C(C(=O)OC)[C@H]1CCOC(=O)c1cc(O)c(O)c(O)c1`, for which the cytotoxicity call is “inactive”.
Consider `C[C@H]1CN([C@@H](C)CO)C(=O)Cc2cc(NC(=O)Nc3ccc(C(F)(F)F)cc3)ccc2O[C@H]1CN(C)C(=O)Nc1ccc2c(c1)OCO2`, for which the cytotoxicity call was “inactive”.
`C[C@@H]1CCCCO[C@@H](CN(C)S(=O)(=O)c2ccc(Cl)cc2)[C@H](C)CN([C@H](C)CO)C(=O)c2cc(NC(=O)NC3CCCCC3)ccc2O1`: the cytotoxicity call was “active”.
Then `CC(C)NCC(O)c1ccc(O)c(O)c1.Cl` (stereo not given), with “active”.
For the compound `COCCOC(=O)N1C(=O)[C@@]2(c3cc(C#CCCO)ccc31)[C@H](c1ccc(O)cc1)N1[C@H](c3ccccc3)[C@H](c3ccccc3)OC(=O)[C@H]1[C@@H]2C(=O)N1CCc2cc(OC)c(OC)cc2C1`, the cytotoxicity call was “inactive”.
Under `CC(C)NC(=O)N(C)C[C@@H]1Oc2c(NS(=O)(=O)c3ccc(Cl)cc3)cccc2C(=O)N([C@H](C)CO)C[C@@H]1C` stands “inactive”; under `COc1ccc(NC(=O)Nc2ccc3c(c2)C(=O)N([C@H](C)CO)C[C@H](C)[C@@H](CN(C)CC2CCCCC2)OCCCC[C@H](C)O3)cc1`, “inactive”; under `C[C@@H]1CCCCO[C@H](CN(C)Cc2ccc3c(c2)OCO3)[C@@H](C)CN([C@@H](C)CO)C(=O)c2cc(NS(=O)(=O)c3ccc(F)cc3)ccc2O1`, “active”.
Then `Cc1ccc(S(=O)(=O)N(C)C[C@H]2Oc3ccc(NC(=O)Cn4cnnn4)cc3CC(=O)N([C@H](C)CO)C[C@H]2C)cc1`, with “inactive”; and `C[C@H](CO)N1C[C@H](C)[C@@H](CN(C)S(=O)(=O)c2cn(C)cn2)Oc2c(NS(=O)(=O)c3cccs3)cccc2C1=O`, with “active”.
Consider `COc1ccc(NC(=O)Nc2ccc3c(c2)C(=O)N([C@H](C)CO)C[C@@H](C)[C@H](CN(C)S(=O)(=O)c2ccc(Cl)cc2)OCCCC[C@@H](C)O3)cc1`, for which the cytotoxicity call was “active”.
Then `C[C@@H]1CN([C@H](C)CO)C(=O)c2cc(NC(=O)C3CC3)ccc2O[C@H]1CN(C)C(=O)Nc1ccc2c(c1)OCO2`, with “inactive”; and `COc1ccc2c3c([nH]c2c1)[C@@H](CO)N(C[C@]13CCN(CC1)CC1CCCCC1)C(=O)Nc1c(noc1C)C`, with “inactive”; and `C[C@H]1CN([C@@H](C)CO)C(=O)c2ccccc2-c2ccccc2CO[C@@H]1CN(C)Cc1ccc(Cl)c(Cl)c1`, with “inactive”.
As for `CC(C)NC(=O)N(C)C[C@@H]1Oc2ccc(NC(=O)CCCN(C)C)cc2C(=O)N([C@@H](C)CO)C[C@@H]1C`, the cytotoxicity call is “inactive”.
Turning to `C[C@H](CO)N1C[C@H](C)[C@@H](CN(C)S(=O)(=O)c2ccccc2)Oc2ccc(NC(=O)CCN3CCOCC3)cc2CC1=O`, the cytotoxicity call was “inactive”.
`Cc1ccc(S(=O)(=O)Nc2ccc3c(c2)C(=O)N([C@H](C)CO)C[C@H](C)[C@H](CN(C)CC2CC2)O3)cc1`: the cytotoxicity call is “inactive”.
In the case of `COc1ccc(C#Cc2ccc3c(c2)[C@]2(C(=O)N3)[C@H](c3ccccc3OCCO)N3[C@H](c4ccccc4)[C@H](c4ccccc4)OC(=O)[C@H]3[C@@H]2C(=O)NC[C@H](O)c2ccccc2)cc1`, the cytotoxicity call is “active”.
Regarding `C[C@H]1CN([C@@H](C)CO)C(=O)c2cccc(NS(C)(=O)=O)c2O[C@@H]1CN(C)C(=O)Nc1ccc(F)cc1`, the cytotoxicity call is “inactive”.
Regarding `COc1cc(C(=O)NS(=O)(=O)c2ccccc2C)ccc1Cc1cn(C)c2ccc(NC(=O)OC3CCCC3)cc12`, the cytotoxicity call is “inactive”.
Under `C[C@H]1CCCCO[C@@H](CN(C)Cc2ccccc2)[C@@H](C)CN([C@@H](C)CO)C(=O)c2cc(NC(=O)c3ccccc3)ccc2O1` stands “inactive”.
In the case of `O=C(N[C@@H](c1ccc(-c2ccccc2)cc1)c1cnccn1)C1CCN(Cc2cccc(C(F)(F)F)c2)CC1`, the cytotoxicity call was “inactive”.
Under `CCS(=O)(=O)N1C[C@]2(CN(Cc3ccc4c(c3)OCO4)[C@H](CO)c3c2c2ccc(cc2n3C)OC)C1` stands “inactive”; under `COc1ccc(S(=O)(=O)N(C)C[C@@H]2OCCCC[C@@H](C)Oc3ccc(NC(=O)Nc4ccc(F)cc4)cc3C(=O)N([C@@H](C)CO)C[C@@H]2C)cc1`, “inactive”; under `COc1ccc(CN(C)C[C@H]2OCCCC[C@H](C)Oc3ccc(NC(=O)Nc4ccc5c(c4)OCO5)cc3C(=O)N([C@@H](C)CO)C[C@H]2C)cc1`, “active”.
Regarding `C[C@@H]1CCCCO[C@H](CN(C)S(=O)(=O)c2cccs2)[C@H](C)CN([C@H](C)CO)C(=O)c2cc(NC(=O)c3ccccc3)ccc2O1`, the cytotoxicity call is “inactive”.

(Values after the antibiotic and cytotoxicity screens of Wong et al. (2023).)
